Measurements published in PubChem BioAssay AID1159580 (chemical genetic matrix, 2015).
Out of some 5,500 compounds screened, about 2,000 (36%) were called active. Inconclusive results (about 18%) are left out. No stated cut-off is given here; in the data, active means normalized growth mostly below about 0.91 (no sharp cut-off); inconclusive means no clear call, values can overlap the other calls; inactive means mostly above about 0.92. The list shows a part of the results.

Test: chemical genetic growth profiling, strain panel (AID 1159580);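 further: tested at 20 µM; growth read once vehicle control cultures reached saturation at 30 °C; 1 = growth at the plate median or of vehicle wells; lower values mean less growth of the strain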
Details: growth OD

Measured: normalized growth

COc1c(O)cccc1O
inactive: S. cerevisiae deletion strains, locus YJL187C, strain SWE1, hits give low values 1.02 | S. cerevisiae deletion strains, locus YJR043C, strain POL32, hits give low values 1.03 | S. cerevisiae deletion strains, locus YJR066W, strain TOR1, hits give low values 0.977 | S. cerevisiae deletion strains, locus YJR075W, strain HOC1, hits give low values 1.02 | S. cerevisiae deletion strains, locus YKL009W, strain mrt4, hits give low values 1.05 | S. cerevisiae deletion strains, locus YKL068W, hits give low values 0.99 | S. cerevisiae deletion strains, locus YKL085W, strain MDH1 (second series), hits give low values 1.01 | S. cerevisiae deletion strains, locus YKL085W, strain MDH1, hits give low values 1.01 | S. cerevisiae deletion strains, locus YKL160W, strain elf1, hits give low values 1.01 | S. cerevisiae deletion strains, locus YKR001C, strain vps1, hits give low values 1.08 | S. cerevisiae deletion strains, locus YKR026C, strain gcn3, hits give low values 1.02 | S. cerevisiae deletion strains, locus YKR091W, strain srl3, hits give low values 1.02 | S. cerevisiae deletion strains, locus YLL001W, strain dnm1, hits give low values 1.03 | S. cerevisiae deletion strains, locus YLL026W, hits give low values 1.02 | S. cerevisiae deletion strains, locus YLL041C, strain sdh2, hits give low values 1.02 | S. cerevisiae deletion strains, locus YLR027C, strain aat2, hits give low values 1.01 | S. cerevisiae deletion strains, locus YLR039C, strain RIC1, hits give low values 1.11 | S. cerevisiae deletion strains, locus YLR058C, strain SHM2, hits give low values 1.03 | S. cerevisiae deletion strains, locus YLR102C, strain apc9, hits give low values 1 | S. cerevisiae deletion strains, locus YLR113W, strain HOG1, hits give low values 1.04 | S. cerevisiae deletion strains, locus YLR221C, strain rsa3, hits give low values 1.03 | S. cerevisiae deletion strains, locus YLR258W, strain gsy2, hits give low values 1.02 | S. cerevisiae deletion strains, locus YLR262C, strain YPT6 (second series), hits give low values 1.03 | S. cerevisiae deletion strains, locus YLR268W, strain sec22, hits give low values 1.05 | S. cerevisiae deletion strains, locus YLR320W, strain mms22, hits give low values 1.04 | S. cerevisiae deletion strains, locus YLR330W, strain CHS5, hits give low values 1.01 | S. cerevisiae deletion strains, locus YLR342W, strain FKS1, hits give low values 1.03 | S. cerevisiae deletion strains, locus YLR357W, strain rsc2, hits give low values 1.03 | S. cerevisiae deletion strains, locus YLR370C, strain arc18, hits give low values 1.02 | S. cerevisiae deletion strains, locus YLR371W, strain rom2, hits give low values 1.03 | S. cerevisiae deletion strains, locus YLR384C, strain iki3, hits give low values 1.01 | S. cerevisiae deletion strains, locus YLR418C, strain cdc73, hits give low values 1.1 | S. cerevisiae deletion strains, locus YML016C, strain PPZ1, hits give low values 1.01 | S. cerevisiae deletion strains, locus YML032C, strain rad52, hits give low values 1.01 | S. cerevisiae deletion strains, locus YML120C, strain ndi1, hits give low values 1.01 | S. cerevisiae deletion strains, locus YML124C, strain tub3, hits give low values 1 | S. cerevisiae deletion strains, locus YMR058W, strain fet3, hits give low values 1.03 | S. cerevisiae deletion strains, locus YMR078C, strain ctf18, hits give low values 1.02 | S. cerevisiae deletion strains, locus YMR125W, strain sto1, hits give low values 1.01 | S. cerevisiae deletion strains, locus YMR129W, hits give low values 1.02 | S. cerevisiae deletion strains, locus YMR205C, strain PFK2, hits give low values 1.03 | S. cerevisiae deletion strains, locus YMR223W, strain ubp8, hits give low values 1.03 | S. cerevisiae deletion strains, locus YMR231W, strain pep5, hits give low values 1 | S. cerevisiae deletion strains, locus YMR307W, strain GAS1, hits give low values 1.13 | S. cerevisiae deletion strains, locus YNL067W, strain RPL9B, hits give low values 0.97 | S. cerevisiae deletion strains, locus YNL071W, strain lat1, hits give low values 1.03 | S. cerevisiae deletion strains, locus YNL153C, strain GIM3, hits give low values 1.02 | S. cerevisiae deletion strains, locus YNL183C, strain NPR1, hits give low values 0.984 | S. cerevisiae deletion strains, locus YNL209W, strain ssb2, hits give low values 1.01 | S. cerevisiae deletion strains, locus YNL233W, strain BNI4, hits give low values 1.03 | S. cerevisiae deletion strains, locus YNL248C, strain rpa49, hits give low values 1.04 | S. cerevisiae deletion strains, locus YNL250W, strain rad50, hits give low values 1.05 | S. cerevisiae deletion strains, locus YNL271C, strain bni1, hits give low values 1.02 | S. cerevisiae deletion strains, locus YNL298W, strain CLA4, hits give low values 1.03 | S. cerevisiae deletion strains, locus YNL307C, strain MCK1, hits give low values 1.01 | S. cerevisiae deletion strains, locus YNL322C, strain KRE1 (second series), hits give low values 1.02 | S. cerevisiae deletion strains, locus YNL322C, strain KRE1, hits give low values 0.99 | S. cerevisiae deletion strains, locus YNR049C, strain mso1, hits give low values 1.02 | S. cerevisiae deletion strains, locus YNR052C, strain pop2, hits give low values 1.04 | S. cerevisiae deletion strains, locus YOL012C, strain htz1 0.853 | S. cerevisiae deletion strains, locus YOL147C, strain pex11, hits give low values 0.999 | S. cerevisiae deletion strains, locus YOR001W, strain rrp6, hits give low values 1.02 | S. cerevisiae deletion strains, locus YOR061W, strain CKA2, hits give low values 1.01 | S. cerevisiae deletion strains, locus YOR069W, strain VPS5, hits give low values 0.996 | S. cerevisiae deletion strains, locus YOR070C, strain gyp1, hits give low values 1.01 | S. cerevisiae deletion strains, locus YOR080W, strain dia2, hits give low values 1.03 | S. cerevisiae deletion strains, locus YOR083W, strain WHI5, hits give low values 1.03 | S. cerevisiae deletion strains, locus YOR106W, strain vam3, hits give low values 1.06 | S. cerevisiae deletion strains, locus YOR136W, strain idh2, hits give low values 1.02 | S. cerevisiae deletion strains, locus YOR144C, strain elg1, hits give low values 1.01 | S. cerevisiae deletion strains, locus YOR184W, strain ser1, hits give low values 1.06 | S. cerevisiae deletion strains, locus YOR231W, strain MKK1, hits give low values 1.03 | S. cerevisiae deletion strains, locus YOR265W, strain rbl2, hits give low values 1.01 | S. cerevisiae deletion strains, locus YOR270C, strain vph1, hits give low values 1.13 | S. cerevisiae deletion strains, locus YOR290C, strain snf2, hits give low values 1.03 | S. cerevisiae deletion strains, locus YOR316C, strain cot1, hits give low values 1 | S. cerevisiae deletion strains, locus YPL051W, strain arl3, hits give low values 0.998 | S. cerevisiae deletion strains, locus YPL078C, strain atp4, hits give low values 1.03 | S. cerevisiae deletion strains, locus YPL106C, strain sse1, hits give low values 1.04 | S. cerevisiae deletion strains, locus YPL240C, strain hsp82, hits give low values 1.02 | S. cerevisiae deletion strains, locus YPL256C, strain CLN2, hits give low values 1.01 | S. cerevisiae deletion strains, locus YPR119W, strain clb2, hits give low values 1.01 | S. cerevisiae deletion strains, locus YPR141C, strain kar3, hits give low values 1.01 | S. cerevisiae deletion strains, locus YPR163C, strain tif3, hits give low values 1.03 | S. cerevisiae deletion strains, locus YPR167C, strain met16, hits give low values 1.04 | S. cerevisiae deletion strains, strain wtn01, hits give low values 1.04 | S. cerevisiae strains, strain wild type, hits give low values 1
